Measured values reported in ChEMBL document CHEMBL1201862, “PubChem BioAssay data set” (2004).
The campaign covered roughly 51,000 sequences. About 3,800 (7.5%) were called active. No stated cut-off is given here; in the data, active = GI50 up to about 1.1 µM and inactive = higher. This excerpt belongs to a sample that is enriched for actives. Potency and affinity values are given separately.

system: A498

| Substance | GI50 |
| --- | --- |
| mu-(1,7-nanodiamine-N,N')bis-(cis-aminedichloroplatimum (II)), CHEMBL2146215 | 66.5 µM |
| [Bis(aminomethyl)pentamethylenesilane]dichloropaltinum(II), CHEMBL2146202 | 0.279 µM |
| [Bis(aminomethyl)pentamethylenesilane]tetrachloropaltinum(IV), CHEMBL2146204 | 0.132 µM |
| [Bis(aminomethyl)dimethylsilane]tetrachloroplatinum(IV), CHEMBL2146190 | 15.5 µM |
| [Bis(aminomethyl)tetramethylenesilane]dichloropaltinum(II), CHEMBL2146205 | 32.8 µM |
| [Bis(aminomethyl)tetramethylenesilane]tetrachloropaltinum(IV), CHEMBL2146189 | 1.64 µM |
| CISPLATIN, CHEMBL11359 | 8.24 µM |
